Results on 5 compounds are retold here after PubChem BioAssay AID504920 (Johns Hopkins Ion Channel Center, 2011).

Calls of active or inactive are those of the source.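 How the source made its calls: active means peak hERG channel inhibition above 30% at some tested dose, together with a fitted dose response curve; inactive means no hERG inhibition at any dose, or no curve.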

In this assay the target is Voltage-gated inwardly rectifying potassium channel KCNH2 (Homo sapiens) (UniProt Q12809). The experiment in a line: hERG channel inhibition, SAR follow-up, selectivity assay for KCNK9 inhibitor project, FluxOR Tl flux, hERG-expressing cells (AID 504920).
Sequence of Voltage-gated inwardly rectifying potassium channel KCNH2 (Homo sapiens) (Q12809 whole entry, looked up): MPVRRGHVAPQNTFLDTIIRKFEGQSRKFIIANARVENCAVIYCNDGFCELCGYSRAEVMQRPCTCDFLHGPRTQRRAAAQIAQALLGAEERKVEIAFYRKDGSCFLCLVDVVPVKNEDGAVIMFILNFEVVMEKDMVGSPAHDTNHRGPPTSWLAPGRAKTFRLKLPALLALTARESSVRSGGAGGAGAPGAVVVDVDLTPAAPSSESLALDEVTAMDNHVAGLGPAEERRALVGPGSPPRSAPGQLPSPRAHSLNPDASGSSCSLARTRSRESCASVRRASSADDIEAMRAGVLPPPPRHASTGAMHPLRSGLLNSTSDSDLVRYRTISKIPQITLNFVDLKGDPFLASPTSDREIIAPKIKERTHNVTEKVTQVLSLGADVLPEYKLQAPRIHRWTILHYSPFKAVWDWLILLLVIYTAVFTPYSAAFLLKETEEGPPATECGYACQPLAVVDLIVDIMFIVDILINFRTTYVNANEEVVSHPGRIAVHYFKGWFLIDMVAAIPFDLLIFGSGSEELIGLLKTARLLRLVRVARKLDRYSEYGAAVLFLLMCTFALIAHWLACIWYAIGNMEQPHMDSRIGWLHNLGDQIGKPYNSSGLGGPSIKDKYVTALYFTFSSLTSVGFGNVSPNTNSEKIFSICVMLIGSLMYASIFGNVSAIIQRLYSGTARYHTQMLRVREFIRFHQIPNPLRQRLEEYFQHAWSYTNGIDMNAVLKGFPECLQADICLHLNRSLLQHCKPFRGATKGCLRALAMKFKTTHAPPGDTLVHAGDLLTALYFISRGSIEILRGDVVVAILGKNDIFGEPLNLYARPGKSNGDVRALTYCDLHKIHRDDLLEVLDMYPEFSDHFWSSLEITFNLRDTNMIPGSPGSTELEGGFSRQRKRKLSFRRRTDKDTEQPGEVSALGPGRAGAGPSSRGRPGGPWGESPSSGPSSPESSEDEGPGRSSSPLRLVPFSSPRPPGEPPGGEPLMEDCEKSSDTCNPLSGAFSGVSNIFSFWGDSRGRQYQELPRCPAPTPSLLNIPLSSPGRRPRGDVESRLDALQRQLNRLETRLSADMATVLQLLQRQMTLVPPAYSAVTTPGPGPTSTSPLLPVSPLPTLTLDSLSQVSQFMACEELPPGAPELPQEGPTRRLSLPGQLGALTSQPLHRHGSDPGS

Take `Cc1cccc(NC(=O)c2ccccc2NC(=O)c2ccccc2)c1`: the outcome was inactive.

As to `Cc1cccc(C(=O)Nc2cccc(C(=O)Nc3ccccc3)c2)c1`, the compound was called inactive.

As to `Cc1cccc(C(=O)Nc2ccccc2C(=O)Nc2ccccc2)c1`, the result was inactive.

On to `Cc1cccc(C(=O)Nc2ccc(C(=O)Nc3ccccc3)cc2)c1`, for which the outcome was inactive.

With `Cc1cccc(NC(=O)c2cccc(NC(=O)c3ccccc3)c2)c1`, the compound was called inactive.
